Hit rate of the full screen: of about 1,400 compounds, about 1,100 (79%) were called active.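 Rule for the calls: active = fitted half-maximal concentration of a falling signal no higher than twice the top valid dose in every test run; inconclusive = runs disagree, or flat partial inhibition, or poor fit; inactive = every run inactive: flat, wrong direction, or potency beyond limit.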 The set was probably picked from earlier hits. Only a sample is shown. Measured potencies and affinities stand elsewhere.

Data on 47 compounds can be found in PubChem BioAssay AID652062 (Broad Institute, 2013).

The experiment in a line: inhibitors of clade B AD8 Env fusion, dose response, cell-based, cherry-pick (AID 652062). To be noted: HeLa-AD8 Env / CEM-CCR5 cell fusion, luciferase; at 35 µM (top of the series) unless noted.
In the case of `O=C(CCNC(=O)c1ccc(Br)cc1)NNC(=O)COc1ccccc1F`, the activity change, negative = inhibition is 9.15%.

For the compound `Nc1nonc1C(=O)NCCNCc1c(OCc2ccccc2F)ccc2ccccc12`, the activity change, negative = inhibition was determined as 10.1%.

On to `O=C(Nc1cc(Cl)cc(Cl)c1)C(c1ccccc1)N1CCCCC1` (configuration not stated), for which the activity change, negative = inhibition is -7.46%.

As to `C[C@H]1CN([C@@H](C)CO)C(=O)c2ccccc2-c2ccccc2CO[C@H]1CN(C)S(=O)(=O)c1ccccc1C#N`, the activity change, negative = inhibition is 30.6%.

As for `CCN1CCN(S(=O)(=O)c2ccc(Cl)c(C(=O)Nc3ccccc3N3CCCC3)c2)CC1`, the activity change, negative = inhibition came out at 48.8%.

On to `CO[C@@H]1CN(C)C(=O)c2cc(NC(=O)Nc3ccc(Cl)cc3)ccc2OC[C@H](C)N(C)C[C@H]1C`, for which the activity change, negative = inhibition was -19.7%.

`C[C@H](CO)N1C[C@H](C)[C@H](CN(C)S(=O)(=O)c2ccc(C#N)cc2)Oc2ncc(/C=C/c3ccccc3)cc2C1=O`: the activity change, negative = inhibition was determined as 16.9% [at 16 µM].

On to `C[C@@H]1CN([C@H](C)CO)C(=O)c2cc(C#Cc3ccncc3)cnc2O[C@@H]1CN(C)S(=O)(=O)c1ccccc1F`, for which the activity change, negative = inhibition was -27%.

On to `S=c1nc[nH]c2c1[nH]c1ccc(Cl)cc12`, for which the activity change, negative = inhibition is 149%.

For `N#Cc1ccc(CSc2nnc(COc3ccccc3)n2-c2ccccc2)cc1`, the activity change, negative = inhibition is 7.17%.

For `C[C@H]1CN([C@@H](C)CO)C(=O)c2cc(NS(=O)(=O)c3ccc(F)cc3)ccc2O[C@H]1CN(C)S(=O)(=O)c1ccc(F)cc1`, the activity change, negative = inhibition was 7.89%.

As to `CCCNC(=O)C[C@H]1C[C@H]2c3cc(NC(=O)CN(C)C)ccc3O[C@H]2[C@H](CO)O1`, the activity change, negative = inhibition is -19.9% [at 16 µM].

Take `CCCNC(=O)C[C@@H]1C[C@@H]2c3cc(NC(=O)Cc4ccncc4)ccc3O[C@@H]2[C@H](CO)O1`: the activity change, negative = inhibition is -27.5%.

Regarding `CCCNC(=O)C[C@@H]1C[C@@H]2c3cc(NC(=O)CN(C)C)ccc3O[C@@H]2[C@H](CO)O1`, the activity change, negative = inhibition was 48.2%.

On to `CCCNC(=O)C[C@H]1C[C@H]2c3cc(NC(=O)Cc4ccncc4)ccc3O[C@H]2[C@H](CO)O1`, for which the activity change, negative = inhibition was -15.2%.

Regarding `C[C@H]1CN([C@@H](C)CO)C(=O)Cc2cc(N(C)C)ccc2O[C@H]1CN(C)CC1CC1`, the activity change, negative = inhibition was 11.8%.

Take `C[C@@H]1CN([C@@H](C)CO)C(=O)Cc2cc(NC(=O)c3ccncc3)ccc2O[C@H]1CN(C)Cc1ccc(Cl)c(Cl)c1`: the activity change, negative = inhibition was -39.7%.

As to `C[C@H](CO)N1C[C@H](C)[C@@H](CN(C)CC2CC2)Oc2ccc(NS(C)(=O)=O)cc2CC1=O`, the activity change, negative = inhibition worked out at 4.33%.

`Nc1ccc(S(=O)(=O)c2ccc(N3CCOCC3)c(N)c2)cc1`: the activity change, negative = inhibition was -17.7%.

For `Cc1ccc(S(=O)(=O)N(C)C[C@H]2Oc3cc(-c4cccc(F)c4)ccc3S(=O)(=O)N([C@H](C)CO)C[C@H]2C)cc1`, the activity change, negative = inhibition is -33.7%.

In the case of `COc1ccccc1-c1ccc2c(c1)O[C@H](CN(C)S(=O)(=O)c1ccccc1)[C@H](C)CN([C@H](C)CO)S2(=O)=O`, the activity change, negative = inhibition amounted to 18.5%.

Turning to `COc1ccc2c3c(n(C)c2c1)[C@@H](CO)N(C(=O)C1CCOCC1)CC31CCN(Cc2cccc(F)c2)CC1`, the activity change, negative = inhibition is -3.19%.

Consider `COc1ccc2c3c(n(C)c2c1)[C@@H](CO)N(C(=O)Nc1ccc(F)cc1)CC31CCN(Cc2cccc(F)c2)CC1`, for which the activity change, negative = inhibition was -2.46%.

On to `COc1ccc2c3c([nH]c2c1)[C@H](CO)N(C(=O)Nc1cccc(F)c1)CC31CCN(S(=O)(=O)c2ccccc2)CC1`, for which the activity change, negative = inhibition is -57.4%.

On to `COc1ccc2c3c([nH]c2c1)[C@@H](CO)N(C(=O)Nc1cccc(F)c1)CC31CCN(S(=O)(=O)c2ccccc2)CC1`, for which the activity change, negative = inhibition was -99.7%.

In the case of `CC1(C(=O)NCc2ccc3c(c2)OCO3)CCN1Cc1csc2ccccc12` (configuration not stated), the activity change, negative = inhibition is -11%.

As to `CCNC1CCC(Nc2ccnc3cc(Cl)ccc23)CC1` (configuration not stated), the activity change, negative = inhibition was -25.4%.

Consider `CCCCCCc1nc2ccccc2c(=O)n1NC(=O)c1c(O)c2c(n(CC(C)C)c1=O)CCCC2`, for which the activity change, negative = inhibition is -7.39%.

Consider `COc1ccc(-c2nn(C)c(=O)c3ccccc23)cc1NC(=O)COc1ccccc1`, for which the activity change, negative = inhibition was -10.9%.

`COc1ccc(OCC(=O)Nc2cc(-c3nn(C)c(=O)c4ccccc34)ccc2OC)cc1`: the activity change, negative = inhibition is -23.3%.

For `CS(=O)(=O)Nc1ccc2c(c1)[C@H]1C[C@H](CC(=O)N3CCc4ccccc4C3)O[C@H](CO)[C@H]1O2`, the activity change, negative = inhibition was -8.56%.

Turning to `CN(C)C(=O)C[C@@H]1C[C@@H]2c3cc(NS(=O)(=O)c4ccc(F)cc4)ccc3O[C@@H]2[C@@H](CO)O1`, the activity change, negative = inhibition stood at 8.4%.

Consider `CN(C)C(=O)C[C@H]1C[C@@H]2c3cc(NS(=O)(=O)c4ccc(F)cc4)ccc3O[C@@H]2[C@@H](CO)O1`, for which the activity change, negative = inhibition was -6.58%.

On to `CS(=O)(=O)Nc1ccc2c(c1)[C@H]1C[C@@H](CC(=O)NCCN3CCCCC3)O[C@@H](CO)[C@H]1O2`, for which the activity change, negative = inhibition was 21%.

Regarding `CS(=O)(=O)Nc1ccc2c(c1)[C@@H]1C[C@@H](CC(=O)N3CCc4ccccc4C3)O[C@H](CO)[C@@H]1O2`, the activity change, negative = inhibition was 41.9%.

`O=C(C[C@H]1C[C@@H]2c3cc(NC(=O)Nc4ccc(F)cc4)ccc3O[C@@H]2[C@@H](CO)O1)NCC1CC1`: the activity change, negative = inhibition is -36.8%.

For `O=C(Nc1ccc(F)cc1)Nc1ccc2c(c1)[C@@H]1C[C@H](CC(=O)N3CCCCC3)O[C@H](CO)[C@@H]1O2`, the activity change, negative = inhibition was -21.7%.

Regarding `O=C(C[C@@H]1C[C@H]2c3cc(NC(=O)Nc4ccc(F)cc4)ccc3O[C@H]2[C@H](CO)O1)NCC1CC1`, the activity change, negative = inhibition came out at 49.9%.

For the compound `O=C(Nc1ccc(F)cc1)Nc1ccc2c(c1)[C@@H]1C[C@H](CC(=O)N3CCCCC3)O[C@@H](CO)[C@@H]1O2`, the activity change, negative = inhibition is -7.88%.

For `CN1CCN(C(=O)C[C@H]2C[C@@H]3c4cc(NS(C)(=O)=O)ccc4O[C@@H]3[C@H](CO)O2)CC1`, the activity change, negative = inhibition is -46%.

Take `COc1cccc(S(=O)(=O)Nc2ccc3c(c2)[C@H]2C[C@H](CC(=O)NCc4ccc(Cl)cc4)O[C@@H](CO)[C@H]2O3)c1`: the activity change, negative = inhibition amounted to 0.353%.

Take `COCCNC(=O)C[C@@H]1C[C@H]2c3cc(N(C)C)ccc3O[C@H]2[C@@H](CO)O1`: the activity change, negative = inhibition was -37%.

For the compound `CN(C)CC(=O)Nc1ccc2c(c1)[C@H]1C[C@H](CC(=O)NCc3cccc(F)c3)O[C@@H](CO)[C@H]1O2`, the activity change, negative = inhibition was -1.18%.

As for `O=C(C[C@H]1C[C@H]2c3cc(NS(=O)(=O)c4ccc(F)cc4)ccc3O[C@H]2[C@@H](CO)O1)NCc1ccccc1F`, the activity change, negative = inhibition was 28%.

On to `O=C(C[C@H]1C[C@@H]2c3cc(NC(=O)C4CCOCC4)ccc3O[C@@H]2[C@@H](CO)O1)NCc1ccccc1F`, for which the activity change, negative = inhibition is -7.12%.

On to `O=C(C[C@@H]1C[C@H]2c3cc(NC(=O)C4CCOCC4)ccc3O[C@H]2[C@H](CO)O1)NCc1ccccc1F`, for which the activity change, negative = inhibition was 10.9%.

Regarding `O=C(C[C@@H]1C[C@@H]2c3cc(NC(=O)C4CCOCC4)ccc3O[C@@H]2[C@H](CO)O1)NCc1ccccc1F`, the activity change, negative = inhibition worked out at 23.2%.
